{"source": "PubChem BioAssay (Tox21)", "note": "Where “and” joins values, the source holds several entries; their conditions need not be identical. Identical values can stand only once. Results filed as inconclusive are left out. Calls of active or inactive are those of the source. Calls come from the whole dose curve; as a rule, active = well fitted cell-killing curve with a large enough effect in the repeat runs; inconclusive = weak or mixed curves, or effect the other way; inactive = flat fitted curve, though single readings scatter. % is set by controls: 0 for no effect and ±100 for the full control effect; potency is the fitted concentration of half-maximal effect."}
{"test": "qHTS RealTime-Glo MT Cell Viability Assay in HEK293 cells - 24 hour (AID 1224886); note: nearly all actives have a fitted effect of over 50% in size", "conditions": "RealTime-Glo luminescence; series mostly up to 76.8 µM", "excerpt": "National Center for Advancing Translational Sciences [NCATS]\nNIH Chemical Genomics Center [NCGC]\nU.S. Environmental Protection Agency [EPA]\nNational Institutes of Environmental Health Sciences [NIEHS]\nNational Toxicology Program [NTP]\nU.S. Food and Drug Administration [FDA]\nMeasure of cell viability is critical in the cell-base assay. Analysis of cell viability is necessary for the characterization of cell responses to cytotoxic drugs and environmental stress. A RealTime-Glo MT Cell Viability Assay to monitor cell viability in real time of continues cell culture during 40 hours of compound treatment was used to screen Tox21 10K library compounds in Hek293 cells. The RealTime-Glo MT Cell Viability Assay is a nonlytic, homogeneous, bioluminescent method to measure cell viability in real time using a simple, plate-based method. The assay involves adding NanoLuc luciferase and a cell-permeant prosubstrate to cells in culture. Viable cells reduce the proprietary prosubstrate to generate a substrate for NanoLuc luciferase. This substrate diffuses from cells into the surrounding culture medium, where it is rapidly used by the NanoLuc Enzyme to produce a luminescent signal. The signal correlates with the number of viable cells, making the assay well suited for cytotoxicity studies.\nTox21 Assay Protocol Summary:\nThe mixture of Hek293 cell suspension and reagents were dispensed at 600cells/6 ul/well in 1536-well tissue culture treated black solid bottom plates using a Multidrop dispenser. After the assay plates were incubated at a 37 C/5% CO2 incubator for 5 hours, 23 nL of compounds dissolved in DMSO, positive and negative controls was transferred to the assay plate by a pintool work station. The plates were incubated at 37 C for 40 hours. The luminescence intensity were measured at 0h, 8h, 16h, 24h, 32h and 40h time points using ViewLux plate reader during compound treatment."}
{"smiles": "Cc1onc(-c2ccccc2Cl)c1C(=O)N[C@@H]1C(=O)N2[C@@H]1SC(C)(C)[C@@H]2C(=O)O", "Potency": "inactive"}
{"smiles": "COc1cc(-c2nc(NC(=O)c3cc4cc(C)cc(C)c4n3CC(=O)O)sc2CCC2CCCCC2)c(OC)cc1Cl", "Potency": "40 µM (active)"}
{"smiles": "O=C(Nc1cccc(Cl)c1)OCC#CCCl", "Potency": "49 µM (active)"}
{"smiles": "CCCCCCCCOC(=O)c1ccc(O)cc1", "Potency": "24.5 µM (active)"}
{"smiles": "CCCC(C)c1ccccc1O", "note": "(stereo not given)", "Potency": "inactive"}
{"smiles": "S=c1[nH]c2ccccc2s1", "Potency": "inactive"}
{"smiles": "CSc1cnc(C)cn1", "Potency": "inactive"}
{"smiles": "Nc1c2ccccc2nc2ccccc12", "Potency": "7.66 µM (active) and 21.3 µM (active)"}
{"smiles": "CCOC(=O)c1nc(C(Cl)(Cl)Cl)n(-c2ccc(Cl)cc2Cl)n1", "Potency": "inactive"}
{"smiles": "CC1=C(/C=C/C(C)=C/C=C/C(C)=C/C=O)C(C)(C)CCC1", "Potency": "17.3 µM (active)"}
{"smiles": "CNCc1cc(F)ccc1Oc1ccc(Cl)c(Cl)c1", "Potency": "38.9 µM (active)"}
{"smiles": "COc1cc(-c2ccc(N=C=O)c(OC)c2)ccc1N=C=O", "Potency": "inactive"}
{"smiles": "CCCCCCCC[N+](CCCCCCCC)(CCCCCCCC)CCCCCCCC", "Potency": "6.15 µM (active)"}
{"smiles": "COC(=O)c1cc(Cl)ccc1OC", "Potency": "inactive"}
{"smiles": "CC(C)c1ccc2c(c1)CC[C@H]1[C@](C)(CN)CCC[C@]21C", "Potency": "12.3 µM (active)"}
{"smiles": "OC1(c2ccc(Cl)c(C(F)(F)F)c2)CCN(CCCC(c2ccc(F)cc2)c2ccc(F)cc2)CC1", "Potency": "9.52 µM (active)"}
{"smiles": "CCCC/C=C/CCCCO", "Potency": "inactive"}
{"smiles": "O=[N+]([O-])c1ccccc1Nc1ccccc1", "Potency": "inactive"}
{"smiles": "NC(=O)CC[C@@H]1NC(=O)[C@H](Cc2ccccc2)NC(=O)[C@H](Cc2ccc(O)cc2)NC(=O)CCSSC[C@@H](C(=O)N2CCC[C@H]2C(=O)N[C@@H](CCCN=C(N)N)C(=O)NCC(N)=O)NC(=O)[C@H](CC(N)=O)NC1=O", "Potency": "inactive"}
{"smiles": "COC(=O)C1=C(C)NC(C)=C(C(=O)OCCc2ccc(N3CCN(C(c4ccccc4)c4ccccc4)CC3)cc2)C1c1cccc([N+](=O)[O-])c1", "note": "(stereo not given)", "Potency": "inactive"}
{"smiles": "O=[N+]([O-])c1cc([N+](=O)[O-])c2ccc(S(=O)(=O)O)cc2c1O", "Potency": "inactive"}
{"smiles": "CCCCN(CCCC)c1ccc(C(=O)c2ccccc2C(=O)O)c(O)c1", "Potency": "inactive"}
{"smiles": "CCC(CN)=C(c1ccccc1)c1ccccc1", "Potency": "inactive"}
{"smiles": "O=C(Oc1ccccc1)c1ccccc1C(=O)Oc1ccccc1", "Potency": "inactive"}
{"smiles": "CC[C@H]1O[C@]2(CC[C@@H]1C)C[C@@H]1C[C@@H](C/C=C(\\C)C[C@@H](C)/C=C/C=C3\\CO[C@@H]4[C@H](O)C(C)=C[C@@H](C(=O)O1)[C@]34O)O2", "Potency": "34.4 µM (active)"}
{"smiles": "CCCCC(CC)CN=C(N)NC(N)=NCCCCCCN=C(N)NC(N)=NCC(CC)CCCC", "note": "(stereo not given)", "Potency": "5.35 µM (active)"}
{"smiles": "C[C@@H](NCCCc1cccc(C(F)(F)F)c1)c1cccc2ccccc12", "Potency": "23.9 µM (active)"}
{"smiles": "O=C(NO)C1(NS(=O)(=O)c2ccc(Oc3ccc(F)cc3)cc2)CCOCC1", "Potency": "inactive"}
{"smiles": "CCCCCCOC(=O)c1ccc(O)cc1", "Potency": "43.7 µM (active) and 24.5 µM (active)"}
{"smiles": "O=C(c1ccc(F)cc1)C1CCN(CCn2c(=O)[nH]c3ccccc3c2=O)CC1", "Potency": "9.52 µM (active)"}
{"smiles": "CCCCCCCC/C=C\\CCCCCCCCOCCO", "Potency": "3.19 µM (active)"}
{"smiles": "C[n+]1cc2c3c(ccc2c2ccc4cc5c(cc4c21)OCO5)OCO3", "Potency": "0.585 µM (active)"}
{"smiles": "Oc1ccc(N=Nc2ccccc2)cc1", "Potency": "17.6 µM (active)"}
{"smiles": "Cc1cc(O)c(C(C)(C)C)cc1Sc1cc(C(C)(C)C)c(O)cc1C", "Potency": "21.8 µM (active)"}
{"smiles": "CCCCCCCCCCCCc1ccc(O)cc1", "Potency": "43.6 µM (active)"}
{"smiles": "C[C@@H]1C[C@H]2[C@@H]3CCC4=CC(=O)C=C[C@]4(C)[C@@]3(Cl)[C@@H](O)C[C@]2(C)[C@@]1(OC(=O)c1ccco1)C(=O)CCl", "Potency": "inactive"}
{"smiles": "NC(=NCCCCCCN=C(N)/N=C(\\N)Nc1ccc(Cl)cc1)/N=C(\\N)Nc1ccc(Cl)cc1", "Potency": "10.9 µM (active) [middle of 5 runs]"}
{"smiles": "C=C(C)C(=O)OCC(O)COc1ccc(C(C)(C)c2ccc(OCC(O)COC(=O)C(=C)C)cc2)cc1", "note": "(stereo not given)", "Potency": "11 µM (active)"}
{"smiles": "CN(C)[C@@H]1C(=O)C(C(N)=O)=C(O)[C@@]2(O)C(=O)C3=C(O)c4c(O)ccc(Cl)c4[C@@H](O)[C@H]3C[C@@H]12", "Potency": "inactive"}
{"smiles": "CCCCCCCCCCn1cc[n+](CCCCCCCCCC)c1C", "Potency": "2.19 µM (active)"}
